Data on 13 compounds can be found in PubChem BioAssay (NCATS).

The nature of experiment [1]: qHTS profiling for inhibitors of Plasmodium falciparum proliferation (AID 504749). Further: nearly all actives have a fitted effect of over 60% in size.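 On activity, negative = inhibition: 0% = DMSO vehicle and full inhibition = artemisinin control.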 To be noted: P. falciparum in erythrocytes, SYBR Green DNA, 72 h, at 28.7 µM (top of the series). The gist of the method: (§1)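 Parasite proliferation within erythrocytes, 72 h exposure. Endpoint: SYBR Green I fluorescence after overnight lysis at room temperature. Controls: 0.29 uM artemisinin, DMSO.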
A general note: Quantitative high-throughput screening tests each substance at several concentrations.

A further experiment concerns 3D7. The experiment is described as above. To be noted: P. falciparum in erythrocytes, SYBR Green DNA, 72 h; series mostly up to 28.7 µM. The gist of the method: as §1
The next experiment has as its system 7G8. The description is as above. To be noted: P. falciparum in erythrocytes, SYBR Green DNA, 72 h; series mostly up to 28.7 µM. The essentials: as §1
The next experiment concerns AA1029. Described as above. To be noted: P. falciparum in erythrocytes, SYBR Green DNA, 72 h; series mostly up to 28.7 µM. The gist of the method: as §1
The subject of another experiment is AS120. The experiment is described as above. To be noted: P. falciparum in erythrocytes, SYBR Green DNA, 72 h; series mostly up to 28.7 µM. The gist of the method: as §1
The next experiment has as its system ATS189. Described as above. To be noted: P. falciparum in erythrocytes, SYBR Green DNA, 72 h; series mostly up to 28.7 µM. The essentials:
as §1

In a further experiment the test system is ATS95. The description is as above. To be noted: P. falciparum in erythrocytes, SYBR Green DNA, 72 h; series mostly up to 28.7 µM. The essentials:
as §1

In a further experiment the test system is C2A. The experiment is described as above. To be noted: P. falciparum in erythrocytes, SYBR Green DNA, 72 h; series mostly up to 28.7 µM. The gist of the method:
as §1

The subject of a further experiment is CP185. The description is as above. To be noted: P. falciparum in erythrocytes, SYBR Green DNA, 72 h; series mostly up to 28.7 µM. The essentials: as §1
A further experiment has as its system CP191. The experiment is described as above. To be noted: P. falciparum in erythrocytes, SYBR Green DNA, 72 h; series mostly up to 28.7 µM. The gist of the method: as §1
Another experiment relates to CP192. The experiment is described as above. To be noted: P. falciparum in erythrocytes, SYBR Green DNA, 72 h; series mostly up to 28.7 µM. The essentials: as §1
The next experiment has as its system CP194. Described as above. To be noted: P. falciparum in erythrocytes, SYBR Green DNA, 72 h; series mostly up to 28.7 µM. The essentials:
as §1

For the next experiment, the system named is CP201. Described as above. To be noted: P. falciparum in erythrocytes, SYBR Green DNA, 72 h; series mostly up to 28.7 µM. The gist of the method: as §1
The next experiment relates to CP211. The description is as above. To be noted: P. falciparum in erythrocytes, SYBR Green DNA, 72 h; series mostly up to 28.7 µM. The gist of the method: as §1
A further experiment has as its system CP215. The description is as above. To be noted: P. falciparum in erythrocytes, SYBR Green DNA, 72 h; series mostly up to 28.7 µM. The essentials: as §1
Another experiment has as its system CP203. Described as above. To be noted: P. falciparum in erythrocytes, SYBR Green DNA, 72 h; series mostly up to 28.7 µM. The gist of the method:
as §1

The structures appear in SMILES notation. Results filed as inconclusive are left out. Unmarked numbers belong to inactive results. Activity calls are given as the source filed them. The call rests on the fitted dose curve; in most records, active means well fitted inhibition curve with a large enough effect; inconclusive means small, poorly fitted or top-dose-only effect; inactive means flat fitted curve, though single readings scatter.
Potency means the concentration at half of the fitted maximal effect.

Turning to `Cc1cccc(C)c1NC(=O)CC12CCCN1CCC2`, the results for the activity, negative = inhibition in experiment [1] (parasite line A) and in experiment [1] (parasite line B) were 2.82% and 0.226%, respectively. Also, the Potency entry with 3D7, with 7G8, in the experiment on AA1029, in the experiment with AS120, with ATS189 and in the experiment with ATS95 was “inactive” each time. Besides, the Potency result in the experiment on C2A, in the experiment with CP185 and with CP215 was “inactive” each time. Moreover, the outcome with CP191, in the experiment on CP192, in the experiment with CP194, in the experiment with CP201 and in the experiment on CP211 was inactive.
For `CC1CC(OC(=O)c2ccccc2O)CC(C)(C)C1` (stereo not given), the activity, negative = inhibition was -5.75% in experiment [1] (parasite line A) and 14.6% in experiment [1] (parasite line B). In addition, the Potency entry with 3D7, in the experiment on 7G8, with AA1029, with AS120, with ATS189 and in the experiment with ATS95 was “inactive” in each case. Moreover, the Potency result in the experiment on C2A, with CP185 and with CP215 was “inactive” in each case. For the same compound, the call with CP191, with CP192, with CP194, in the experiment with CP201 and in the experiment on CP211 was inactive.
Consider `Cc1cccc(Nc2ccccc2C(=O)O)c1C`, for which the activity, negative = inhibition in [1] (parasite line A) was -4.38%; in [1] (parasite line B), 15.2%. For the same compound, the Potency result in the experiment on 3D7, in the experiment on 7G8, in the experiment with AA1029, with AS120, with ATS189 and in the experiment with ATS95 was “inactive” in each case. The Potency result in the experiment on C2A, with CP185 and in the experiment on CP215 was “inactive” throughout. Also, the result with CP191, in the experiment on CP192, in the experiment on CP194, in the experiment on CP201 and in the experiment with CP211 was inactive.
For `NC(=O)c1ccc([N+](=O)[O-])cc1Cl`, the activity, negative = inhibition was -8.53% in [1] (parasite line A) and 6.47% in experiment [1] (parasite line B). In addition, the Potency result in the experiment on 3D7, in the experiment on AA1029, in the experiment with AS120, with ATS95, in the experiment on C2A and in the experiment on CP185 was “inactive” throughout. The Potency result in the experiment on CP203 and with CP215 was “inactive” throughout. In addition, the Potency in the experiment on 7G8 is 8.91 µM (active). Besides, the compound was classed as inactive in the experiment with CP192, with CP194, in the experiment on CP201 and with CP211.
Turning to `Cc1ccc(S(=O)(=O)NC(=O)NC2CCCCCCC2)cc1`, the activity, negative = inhibition in [1] (parasite line A) is 11.2%; in [1] (parasite line B) it was 10.7%. Further, the Potency result in the experiment with 3D7, in the experiment with 7G8, in the experiment on AA1029, with AS120, in the experiment on ATS189 and in the experiment on ATS95 was “inactive” throughout. Besides, the Potency entry in the experiment with C2A, in the experiment with CP185 and in the experiment with CP215 was “inactive” throughout. Further, the compound was called inactive in the experiment with CP191, in the experiment with CP192, with CP194, with CP201 and with CP211.
In the case of `NS(=O)(=O)c1ccc(C(=O)O)cc1`, the activity, negative = inhibition was 18.9% in experiment [1] (parasite line A) and 11.1% in experiment [1] (parasite line B). The Potency entry in the experiment with 3D7, in the experiment on 7G8, with AA1029, in the experiment with AS120, in the experiment with ATS189 and in the experiment on ATS95 was “inactive” each time. Also, the Potency result with C2A, in the experiment with CP185 and in the experiment with CP215 was “inactive” each time. The outcome with CP191, in the experiment with CP192, with CP194, in the experiment on CP201 and in the experiment on CP211 was inactive.
With `CC(C)CCOC(=O)c1ccc(N(C)C)cc1`, the activity, negative = inhibition in experiment [1] (parasite line A) is 18.9%; in experiment [1] (parasite line B), 14.8%. The Potency entry in the experiment on 3D7, in the experiment on 7G8, in the experiment with AA1029, with AS120, in the experiment on ATS189 and in the experiment on ATS95 was “inactive” in each case. In addition, the Potency result with C2A, with CP185 and in the experiment on CP215 was “inactive” in each case. For the same compound, the result in the experiment with CP191, in the experiment on CP192, with CP194, in the experiment with CP201 and with CP211 was inactive.
As for `COc1ccc(O)cc1`, the activity, negative = inhibition in experiment [1] (parasite line A) is -6.25%; in experiment [1] (parasite line B), -15.4%. Besides, the Potency result in the experiment with 3D7, in the experiment on 7G8, in the experiment with AA1029, with AS120, in the experiment with ATS189 and in the experiment on ATS95 was “inactive” each time. For the same compound, the Potency result with C2A, with CP185 and in the experiment on CP215 was “inactive” in each case. Also, the compound was classed as inactive in the experiment on CP191, with CP192, in the experiment with CP194, in the experiment on CP201 and in the experiment on CP211.
As to `CCc1nnc(NS(=O)(=O)c2ccc(N)cc2)s1`, the activity, negative = inhibition was 10.2% in experiment [1] (parasite line A) and 10.5% in [1] (parasite line B). Besides, the Potency entry in the experiment on 3D7, with 7G8, with AA1029, in the experiment on AS120, with ATS189 and with ATS95 was “inactive” throughout. Besides, the Potency result in the experiment on C2A, in the experiment with CP185 and in the experiment with CP215 was “inactive” in each case. The compound was classed as inactive in the experiment with CP191, with CP192, in the experiment on CP194, in the experiment on CP201 and in the experiment with CP211.
Consider `CC(=O)Oc1cccc(C)c1`, for which the activity, negative = inhibition was 4.88% in experiment [1] (parasite line A) and -6.23% in experiment [1] (parasite line B). The Potency result in the experiment with 3D7, in the experiment on 7G8, in the experiment on AA1029, with AS120, in the experiment on ATS189 and in the experiment on ATS95 was “inactive” in each case. Besides, the Potency entry with C2A, in the experiment with CP185 and in the experiment on CP215 was “inactive” in each case. Besides, the result with CP191, in the experiment on CP192, with CP194, with CP201 and in the experiment with CP211 was inactive.
Regarding `CN1CCN(C(=O)C2CCCCC2)CC1`, the activity, negative = inhibition in experiment [1] (parasite line A) was 0.439%; in [1] (parasite line B) it was -13.4%. The Potency result with 3D7, in the experiment with 7G8, with AA1029, in the experiment on AS120, with ATS189 and in the experiment with ATS95 was “inactive” each time. Also, the Potency entry with C2A, in the experiment with CP185 and in the experiment with CP215 was “inactive” throughout. In addition, the outcome with CP191, in the experiment with CP192, with CP194, in the experiment on CP201 and with CP211 was inactive.
For the compound `NNc1nnc(NN)c2ccccc12`, the activity, negative = inhibition in experiment [1] (parasite line A) was 11.4%; in [1] (parasite line B) it was 18.1%. In addition, the Potency result in the experiment with 3D7, with 7G8, with AA1029, in the experiment on AS120, with ATS189 and in the experiment with ATS95 was “inactive” throughout. The Potency result in the experiment on C2A, in the experiment with CP185 and in the experiment with CP203 was “inactive” throughout. Further, the compound was classed as inactive in the experiment with CP191, in the experiment with CP192, with CP194 and in the experiment with CP211.
For the compound `CCN(CC)S(=O)(=O)c1ccc(C(=O)O)cc1`, the activity, negative = inhibition in experiment [1] (parasite line A) is 7.39%; in [1] (parasite line B) it was 20.6%. In addition, the Potency result in the experiment with 3D7, in the experiment on 7G8, in the experiment with AA1029, in the experiment with AS120, in the experiment on ATS189 and in the experiment on ATS95 was “inactive” each time. Moreover, the Potency entry in the experiment on C2A, in the experiment on CP185 and with CP215 was “inactive” throughout. The compound was called inactive in the experiment with CP191, in the experiment on CP194, in the experiment on CP201 and in the experiment with CP211.
